In the supplement of paper PMC3334620:
In all, about 33,000 sequences were measured (“E-score (-0.5 to 0.5)”: median about -0.04, highest 2% from about 0.36 on). The list comes from a sample in which the highest values are over-represented; it also holds similar and randomly drawn sequences.

These sequences were tested against T1, Hmlalpha2 (UniProt P0CY09) (assay: PBM E-score (8-mer binding enrichment) (E-score (-0.5 to 0.5)); higher = stronger / more preferred TF binding). Conditions: protein concentration: 200 nM; construct: GST-full length.
T1 sequence: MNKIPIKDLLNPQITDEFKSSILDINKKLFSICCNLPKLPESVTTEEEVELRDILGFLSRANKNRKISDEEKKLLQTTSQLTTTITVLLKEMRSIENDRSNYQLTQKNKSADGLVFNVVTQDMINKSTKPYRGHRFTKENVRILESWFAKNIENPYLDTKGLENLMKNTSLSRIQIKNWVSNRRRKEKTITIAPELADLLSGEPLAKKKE
Outline: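 For each ungapped eight-base word taken together with its reverse complement, the Universal PBM Analysis Suite assigned an E-score. Binding data came from GST-tagged yeast transcription factors, applied at about 100-200 nM, on universal all-10-mer Agilent arrays made double-stranded by primer extension. Fluorescent anti-GST marked bound protein, and scans were normalised with masliner.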
ATGGTGAA was tested, and the “PBM E-score” value was -0.0612. With CTAACACA the “PBM E-score” value was 0.376. For TAGGCGGA, the “PBM E-score” value was 0.0174. AGTGTTAA was tested, and the “PBM E-score” value was 0.374. For ACATGCGG, the “PBM E-score” value was 0.289. With ACATGCAA the “PBM E-score” value was 0.398. AGCACTGC was tested, and the “PBM E-score” value was -0.17. In the case of AAGGGTGC, the “PBM E-score” value is reported as -0.233. With GCGCCAGA the “PBM E-score” value was -0.138. For AGCATGAT, the “PBM E-score” value was 0.0873. AAATGTTA was tested, and the “PBM E-score” value was 0.33. In the case of ACCAGGAC, the “PBM E-score” value is reported as 0.0306. GCGGTGCA was tested, and the “PBM E-score” value was -0.281. In the case of CATAATAA, the “PBM E-score” value is reported as 0.281. For CACAAACG, the “PBM E-score” value was 0.241. With AGAAGGAA the “PBM E-score” value was -0.351. For GGGTTACA, the “PBM E-score” value was 0.218. With GTGTGTCA the “PBM E-score” value was 0.307. CCTGCGGC was tested, and the “PBM E-score” value was -0.341. For CGTTTACC, the “PBM E-score” value was 0.0999. In the case of CCTACACG, the “PBM E-score” value is reported as 0.393. In the case of ATTCTACG, the “PBM E-score” value is reported as 0.157. With ATGAGGTA the “PBM E-score” value was 0.136. For ACCATGAT, the “PBM E-score” value was -0.0585. In the case of ATACGCAA, the “PBM E-score” value is reported as 0.347. In the case of CGCCTGGC, the “PBM E-score” value is reported as -0.0832. With CGGTGGAG the “PBM E-score” value was -0.362. With CCTACATA the “PBM E-score” value was 0.13. GAACCACA was tested, and the “PBM E-score” value was 0.0162. With AACACAGG the “PBM E-score” value was 0.247. For GTAATAGA, the “PBM E-score” value was 0.257. In the case of GATGAGCC, the “PBM E-score” value is reported as -0.213. With CTATGGAC the “PBM E-score” value was -0.125. For AAATGTAG, the “PBM E-score” value was 0.113. For ACAGTCTG, the “PBM E-score” value was -0.159. ATGTTGTG was tested, and the “PBM E-score” value was 0.362. With ATGGCAAA the “PBM E-score” value was -0.00556. With GAGGTAAA the “PBM E-score” value was 0.228. In the case of CGTATACA, the “PBM E-score” value is reported as 0.377. GCAACACA was tested, and the “PBM E-score” value was 0.167. With AGCGTGTA the “PBM E-score” value was 0.472. In the case of CGGGCAAC, the “PBM E-score” value is reported as -0.261. AATTACAG was tested, and the “PBM E-score” value was 0.307. ACGCCCGG was tested, and the “PBM E-score” value was -0.193. In the case of CTCACATA, the “PBM E-score” value is reported as 0.0587. With CCTTGTAG the “PBM E-score” value was 0.195. TTCTTCAA was tested, and the “PBM E-score” value was 0.0864. With ACACCTAG the “PBM E-score” value was -0.163. AGAGGTGA was tested, and the “PBM E-score” value was -0.0117. GTGTATAA was tested, and the “PBM E-score” value was 0.391. For CCCCGTCC, the “PBM E-score” value was -0.382. GAAAATTC was tested, and the “PBM E-score” value was -0.0326. TGCTGTAA was tested, and the “PBM E-score” value was 0.17. In the case of ATACTGGA, the “PBM E-score” value is reported as 0.0598. For GCGTACAC, the “PBM E-score” value was 0.247. For ACTACATC, the “PBM E-score” value was 0.275. With CAGTGTGG the “PBM E-score” value was -0.13. For GTTGTACA, the “PBM E-score” value was 0.424. In the case of ATTTAACG, the “PBM E-score” value is reported as 0.355. CGTGTTGA was tested, and the “PBM E-score” value was 0.446. For TACGTTAA, the “PBM E-score” value was 0.325. TGTAAAAA was tested, and the “PBM E-score” value was 0.444. In the case of CCACATGG, the “PBM E-score” value is reported as -0.0738. ACACGATG was tested, and the “PBM E-score” value was 0.388. CCCTTTAG was tested, and the “PBM E-score” value was -0.261. For CATGTAGC, the “PBM E-score” value was 0.344. With ATACACAG the “PBM E-score” value was 0.408. For AAGAGTAC, the “PBM E-score” value was 0.0432. CTATACAG was tested, and the “PBM E-score” value was 0.0549. With GGATGTTA the “PBM E-score” value was 0.299. CCATGGTA was tested, and the “PBM E-score” value was 0.00138. For AAACATAG, the “PBM E-score” value was 0.291. In the case of ATGTAAAC, the “PBM E-score” value is reported as 0.483. AGGTACAC was tested, and the “PBM E-score” value was 0.0905. For CATTCTCG, the “PBM E-score” value was -0.0595. With CGTGTTCA the “PBM E-score” value was 0.369. TGTATACA was tested, and the “PBM E-score” value was 0.428. For CGCGTGCA, the “PBM E-score” value was -0.0161. In the case of GAATTTGA, the “PBM E-score” value is reported as -0.109. For CGTGTAGA, the “PBM E-score” value was 0.482. With CACATCCC the “PBM E-score” value was -0.0137. In the case of CTTCAATA, the “PBM E-score” value is reported as 0.173. CAACTAAA was tested, and the “PBM E-score” value was 0.176. ACTGTGTG was tested, and the “PBM E-score” value was 0.128. CCGCGTAG was tested, and the “PBM E-score” value was 0.294. For CCATGCTA, the “PBM E-score” value was 0.0439. With CTTGTGTC the “PBM E-score” value was 0.0968. For AACACGCA, the “PBM E-score” value was 0.412. In the case of GATTACCA, the “PBM E-score” value is reported as 0.087. With ATCTGTGG the “PBM E-score” value was -0.267. In the case of ATGCTAAT, the “PBM E-score” value is reported as 0.167. In the case of GCCTGTCA, the “PBM E-score” value is reported as -0.0584. In the case of CTGTGTTA, the “PBM E-score” value is reported as 0.398. For AGAACGAC, the “PBM E-score” value was -0.0288. With GAAGCGGC the “PBM E-score” value was -0.131. In the case of TTACGCAA, the “PBM E-score” value is reported as 0.391. With GGCAAAGA the “PBM E-score” value was -0.0294. For CTGGGATC, the “PBM E-score” value was -0.141. With AAACACAT the “PBM E-score” value was 0.314. In the case of ATCACACC, the “PBM E-score” value is reported as -0.0635. In the case of CCGAATGC, the “PBM E-score” value is reported as -0.125. CTACACAA was tested, and the “PBM E-score” value was 0.369. TATCTACA was tested, and the “PBM E-score” value was 0.371. In the case of CCTTTACA, the “PBM E-score” value is reported as 0.448. In the case of ATGTACAT, the “PBM E-score” value is reported as 0.457. With CTGGGGGA the “PBM E-score” value was -0.422. With ATTGATGG the “PBM E-score” value was 0.08. With GGTATTAA the “PBM E-score” value was 0.083. GAGATAAA was tested, and the “PBM E-score” value was 0.0648. With ACTCTACT the “PBM E-score” value was 0.0373. In the case of AGTGCATA, the “PBM E-score” value is reported as 0.1. ATACGGCA was tested, and the “PBM E-score” value was 0.103. In the case of AAACACCG, the “PBM E-score” value is reported as 0.196. With AAAAAGGA the “PBM E-score” value was -0.00436. For GTGAAATA, the “PBM E-score” value was 0.185. For CTCTGACA, the “PBM E-score” value was 0.132. For CCACGCTC, the “PBM E-score” value was -0.335. With ACTGCTCG the “PBM E-score” value was -0.0631. In the case of CTGCACAC, the “PBM E-score” value is reported as 0.0406. In the case of ACATGGGA, the “PBM E-score” value is reported as 0.33. With GCGTGGTA the “PBM E-score” value was 0.0607. For TCAGGGCA, the “PBM E-score” value was -0.0208. TCTTAAGA was tested, and the “PBM E-score” value was -0.132. With CACGGTGA the “PBM E-score” value was 0.155. TAATTATA was tested, and the “PBM E-score” value was 0.245. In the case of AACGAACC, the “PBM E-score” value is reported as 0.036. In the case of GTTAACTA, the “PBM E-score” value is reported as 0.362. In the case of TGACATAA, the “PBM E-score” value is reported as 0.319. AGTATGTG was tested, and the “PBM E-score” value was 0.115. With ATGCGAAT the “PBM E-score” value was -0.0339. With ACAACAGG the “PBM E-score” value was 0.155. For ATTGTATA, the “PBM E-score” value was 0.171. GAACTACA was tested, and the “PBM E-score” value was 0.197. For AGTAACTA, the “PBM E-score” value was 0.213. For CTGTTATC, the “PBM E-score” value was -0.00298. For ACGTGTTC, the “PBM E-score” value was 0.211. In the case of GAGTAGAC, the “PBM E-score” value is reported as -0.0398. For ATTAACGC, the “PBM E-score” value was 0.372. CGTGCAAA was tested, and the “PBM E-score” value was 0.172. In the case of CGATCCGA, the “PBM E-score” value is reported as -0.256. With CCACGATA the “PBM E-score” value was -0.11. With AGATACAG the “PBM E-score” value was -0.0238. In the case of CCACACAG, the “PBM E-score” value is reported as -0.0322. CTGTATTC was tested, and the “PBM E-score” value was 0.255. With ATAGTTCG the “PBM E-score” value was 0.0279. For ACATGTAT, the “PBM E-score” value was 0.454. CCTTGTAA was tested, and the “PBM E-score” value was 0.454. For CTTTTACA, the “PBM E-score” value was 0.453. In the case of GTGTGTTA, the “PBM E-score” value is reported as 0.435. With CATACCTC the “PBM E-score” value was 0.0518. For GTCAGTAA, the “PBM E-score” value was 0.133. In the case of ATGTAGAC, the “PBM E-score” value is reported as 0.391. CGCGGCCC was tested, and the “PBM E-score” value was -0.135. For ACACACAA, the “PBM E-score” value was 0.313. AGGGTAAA was tested, and the “PBM E-score” value was 0.0323. CAATTACC was tested, and the “PBM E-score” value was 0.0295. TAACAAGA was tested, and the “PBM E-score” value was 0.377. With ACTTGCCA the “PBM E-score” value was -0.0087. With ACCGCGAT the “PBM E-score” value was -0.0546. ATACACCA was tested, and the “PBM E-score” value was 0.215. With CACATGAG the “PBM E-score” value was 0.0365. For AAACACGG, the “PBM E-score” value was 0.371. With AACATGAG the “PBM E-score” value was 0.379. For AATACGTG, the “PBM E-score” value was 0.383. CACCATGC was tested, and the “PBM E-score” value was -0.0851. In the case of ATTATGTC, the “PBM E-score” value is reported as 0.164. For ATACCTGG, the “PBM E-score” value was -0.252. With TCTGTTAA the “PBM E-score” value was 0.331. For CAATATTA, the “PBM E-score” value was 0.213. For CAACAAGA, the “PBM E-score” value was 0.225. For TATGTTAA, the “PBM E-score” value was 0.459. AGGTGTTA was tested, and the “PBM E-score” value was 0.256.
